This is part of a sample that, as a whole, favours compounds with a hit. Of some 83,000 tested, about 20% had one in any assay.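 Interpretation: 100, growth as untreated; towards 0, rising growth inhibition; 0, no net growth; 0 to -100, cell death. Compounds scoring below 10 were considered active.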 Activity calls are given as the source filed them.
Tests used:
Assay in all cases: NCI-60 one-dose screen, 48 h (100 = growth as untreated, 0 = no growth, -100 = all killed)
Conditions in all cases: 10 µM unless noted
NCI-H226 lung = system: NCI-H226 lung
NCI-H322M lung = system: NCI-H322M lung
HOP-62 NSCLC = system: HOP-62 NSCLC
NCI-H460 lung = system: NCI-H460 lung
HOP-92 NSCLC = system: HOP-92 NSCLC
NCI-H522 lung = system: NCI-H522 lung
A549/ATCC NSCLC = system: A549/ATCC NSCLC
786-0 renal = system: 786-0 renal
COLO 205 colon = system: COLO 205 colon

Measured: growth

CC1(C)CC[C@]2(C(=O)O)CC[C@]3(C)C(=CCC4[C@@]5(C)C[C@@H](O)[C@@H]6OC(c7ccc(F)cc7)OC[C@@]6(C)C5CC[C@]43C)C2C1 (some centres not stated)
inactive: NCI-H226 lung 34.4% | NCI-H322M lung 29% | HOP-62 NSCLC 47.5% | NCI-H460 lung 15.7% | A549/ATCC NSCLC 17% | 786-0 renal 39.6%
active: HOP-92 NSCLC 1.62% | NCI-H522 lung 8.38% | COLO 205 colon -2.36%

Cn1cc(-c2cc(N)n3nc(-c4cn(C)c5ccccc45)cc3n2)c2cc(Br)ccc21
active: NCI-H226 lung 2.38% | NCI-H322M lung 7.11% | HOP-62 NSCLC -45.2% | NCI-H460 lung -24.2% | HOP-92 NSCLC -59% | NCI-H522 lung -62.7% | A549/ATCC NSCLC 4.06% | 786-0 renal -85% | COLO 205 colon -79.1%

Cn1cc(-c2cc3nc(-c4c[nH]c5ccc(Cl)cc45)cc(N)n3n2)c2ccccc21
active: NCI-H226 lung -33.8% | NCI-H322M lung -82% | HOP-62 NSCLC -72.3% | HOP-92 NSCLC -76.5% | NCI-H522 lung -76.5% | A549/ATCC NSCLC -75% | 786-0 renal -89% | COLO 205 colon -87.4%

C#CCOc1cc(N(CC)CC)ccc1C(C(=O)NC(C)(C)C)N(C(=O)C1CCc2cc(F)ccc2O1)c1cc(C)cc(C)c1 (configuration not stated)
inactive: NCI-H226 lung 33.3% | NCI-H322M lung 66.6% | HOP-62 NSCLC 52.4% | NCI-H460 lung 30.4% | A549/ATCC NSCLC 36.1% | 786-0 renal 36.3% | COLO 205 colon 31.3%
active: HOP-92 NSCLC 9.21%

COc1cc2oc(-c3cccc(NC(=O)[C@H](CC(N)=O)NC(=O)OC(C)(C)C)c3)cc(=O)c2c(OC)c1OC
inactive: NCI-H226 lung 92.7% | NCI-H322M lung 101% | HOP-62 NSCLC 104% | NCI-H460 lung 89.1% | HOP-92 NSCLC 74.9% | NCI-H522 lung 73.7% | A549/ATCC NSCLC 95% | 786-0 renal 88.2% | COLO 205 colon 109%

COC(=O)/C=C/c1cccc2c1C(=O)NC(C)(c1cc3cc4ccccc4cc3oc1=O)N2 (configuration not stated)
inactive: NCI-H226 lung 30.5% | NCI-H322M lung 68% | HOP-62 NSCLC 33.7% | NCI-H460 lung 23.1% | NCI-H522 lung 52.9% | A549/ATCC NSCLC 26.9% | 786-0 renal 83.9% | COLO 205 colon 53%

Cn1cc(-c2nc(N)nnc2-c2c[nH]c3ccc(F)cc23)c2cc(Br)cnc21
inactive: NCI-H322M lung 34.8% | HOP-62 NSCLC 20.1% | A549/ATCC NSCLC 11.1%
active: NCI-H226 lung 1.02% | NCI-H460 lung 0.596% | HOP-92 NSCLC -6.31% | 786-0 renal 5.54% | COLO 205 colon -82.9%

Cn1cc(-c2cc(N)n3nc(-c4cn(C)c5ccccc45)cc3n2)c2cc(Cl)ccc21
inactive: NCI-H226 lung 21.5%
active: NCI-H322M lung -1.12% | HOP-62 NSCLC -52.1% | NCI-H460 lung -50.2% | HOP-92 NSCLC -58.2% | NCI-H522 lung -62.7% | A549/ATCC NSCLC 2.54% | 786-0 renal -86% | COLO 205 colon -80.1%

CCN(CC)c1ccc(/C=N/Nc2nc(-c3ccc(Br)cc3)cs2)c(O)c1
inactive: NCI-H226 lung 31.7% | NCI-H322M lung 96.9% | HOP-62 NSCLC 110% | NCI-H460 lung 89.3% | NCI-H522 lung 17% | A549/ATCC NSCLC 90.5% | 786-0 renal 49.9% | COLO 205 colon 58.3%

COc1ccc2[nH]cc(-c3nnc(N)nc3-c3cn(C)c4ncc(Br)cc34)c2c1
inactive: NCI-H226 lung 91.7% | NCI-H322M lung 77.9% | HOP-62 NSCLC 70.2% | NCI-H460 lung 83.1% | NCI-H522 lung 50.3% | A549/ATCC NSCLC 84.3% | 786-0 renal 52.5% | COLO 205 colon 102%
active: HOP-92 NSCLC 6.98%

Cn1cc(-c2cc(N)n3nc(-c4cn(C)c5ccc(Cl)cc45)cc3n2)c2ccccc21
inactive: NCI-H226 lung 105% | NCI-H322M lung 103% | HOP-62 NSCLC 115% | NCI-H460 lung 115% | NCI-H522 lung 100% | A549/ATCC NSCLC 107% | 786-0 renal 88.4% | COLO 205 colon 117%

COc1ccc(/C=C/c2nc3ccccc3nc2Nc2cccc(C)c2)cc1
inactive: NCI-H226 lung 93.1% | NCI-H322M lung 105% | HOP-62 NSCLC 92.7% | NCI-H460 lung 101% | HOP-92 NSCLC 99.3% | NCI-H522 lung 83% | A549/ATCC NSCLC 106% | 786-0 renal 97.4% | COLO 205 colon 105%
